# Laboratory results from PubChem BioAssay (NCI).
# This is part of a sample that, as a whole, favours compounds with a hit. Of some 83,000 tested, about 20% had one in any assay.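 In brief: 96-well plates, 48 h treatment, single concentration, percent growth endpoint.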 Unmarked numbers belong to inactive results. The calls were made as follows: active = growth percent below 10; inactive = the rest.
# Tested on: HL-60(TB) leukemia
# Test: NCI-60 one-dose screen, 48 h (100 = growth as untreated, 0 = no growth, -100 = all killed)
# Conditions: 10 µM unless noted
row,Structure (SMILES),growth [%]
1,COc1cc(C2CC(c3cc(OC)c(OC)c(OC)c3)=NN2C(C)=O)ccc1OCc1ccc(F)cc1 (stereo not drawn),37.3
2,Cc1ccc(C(=O)CSc2nc3ccc(F)cc3c(=O)n2-c2ccc(Cl)cc2)cc1,117
3,CC(=O)OC[C@@]1(C)C2CC[C@]3(C)C(CC=C4C5CC(C)(C)CC[C@]5(C(=O)Nc5cccc(C)c5)CC[C@]43C)[C@@]2(C)C[C@@H](OC(C)=O)[C@@H]1OC(C)=O (stereo partly drawn),29.4
